Bioassay records (PubChem)
IL-1B inflam inh = inflammasome signaling inhibition, IL-1 beta readout. AID 743279. THP-1 LPS/ATP IL-1B secretion, AlphaLISA, 16 h; active compounds read low. activity change, % at 57.5 µM. actives 4.7% (n = 360,000); in the data active = activity change below about -50%; inconclusive = mostly about -30% to -49%; also: % is scaled to controls: 0 for no effect and ±100 for the full control effect
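Secreted IL-1B measured by AlphaLISA bead assay after 16 h compound exposure of THP-1 cells; compounds (final up to 57.5 uM) added 1 h before LPS (250 ng/mL) and ATP (1.25 mM) stimulation; lower signal means less secretion.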
PINK1 expr mod = modulators of PINK1 expression; AID 624263; PINK1 immunofluorescence, high-content cytometry, 24 h; Potency, µM (top dose mostly 76.6 µM), for inactives: at the highest dose activation (PINK1 increase), actives largely listed as activators; actives 0.2% (n = 410,000); active = well fitted activation curve with a large enough effect; inconclusive = small, poorly fitted or top-dose-only effect; cell line not stated here; also: potency is read from the fitted curve at half-maximal effect; % of control where 0% means no effect; nearly all actives have a fitted effect of over 65% in size
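PINK1 protein, normally rapidly degraded, was detected by immunofluorescence after 24 hour compound treatment of a stable cell line. Titration data (5 concentrations) came from laser-scanning cytometry, with CCCP-treated wells as controls.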
SW480 rereplic = induces DNA re-replication in SW480 colon adenocarcinoma cells | Potency, µM (series often up to 46.1 µM), for the others: top-dose re-replication activation, most hits filed as activators | SW480 DNA re-replication, Hoechst DNA content imaging, 48 h | actives 1.8% (n = 340,000); also: potency is read from the fitted curve at half-maximal effect; % of control where 0% means no effect; nearly all actives have a fitted effect of over 55% in size
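SW480 cells exposed to compounds for 48 hr at 37 C, 5% CO2, then Hoechst-stained 40 min. Nuclear DNA content imaged by fluorescence scanning (405 nm excitation, 500-530 nm emission); re-replication scored as increased high-intensity nuclei.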
ATXN2 expr inh = reduces ATXN2 reporter expression in HEK-293 cells; HEK-293 ATXN2-luciferase reporter, luminescence, 24 h; Potency, µM (top dose mostly 57 µM), inactives show at the highest dose activity change, negative = inhibition, most hits filed as inhibitors; actives 0.72% (n = 360,000); also: potency is read from the fitted curve at half-maximal effect; % is scaled to controls: 0 for no effect and ±100 for the full control effect; nearly all actives have a fitted effect of over 55% in size
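ATXN2-luciferase reporter cells (luciferase flanked by upstream and downstream ATXN2 gene portions) were treated 24 h at 37 °C with compounds at up to 57 uM. SteadyGlo luminescence gave expression; GF-AFC fluorescence gave viability.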
MCF10A rereplic = induces DNA re-replication in MCF 10a normal breast cells; MCF 10A DNA re-replication, Hoechst nuclear intensity, 48 h; Potency, µM (top dose mostly 46.1 µM), inactives show at the highest dose activity, positive = re-replication, usual class: activators; actives 2.9% (n = 350,000); also: potency is read from the fitted curve at half-maximal effect; % of control where 0% means no effect; nearly all actives have a fitted effect of over 50% in size
S2 tox = reduces viability in counter-screen for ATXN expression inhibitors. S2 cells (HEK-293 line with an ATXN2-luciferase reporter) viability, CellTiter-Fluor protease fluorescence, 24 h. Potency, µM (highest dose often 56.7 µM), actives largely listed as cytotoxic. actives 0.49% (n = 400,000); also: potency is read from the fitted curve at half-maximal effect; nearly all actives have a fitted effect of over 40% in size
* marks the source's active call; other numbers are inactive results; i = inactive; ? = inconclusive; nt = not tested or not shown; [ ] = another dose, or the depositor's remark. In the library only some 7.1% were active in any assay of this set; here they are far more common. Unless noted, calls follow the shape of the dose curve; as a rule, active = well fitted curve in the direction sought with a large enough effect; inconclusive = small, poorly fitted or top-dose-only effect, or another doubt; inactive = no such curve, though single readings can be large; an effect the other way counts as inactive or inconclusive.

SMILES	IL-1B inflam inh	PINK1 expr mod	SW480 rereplic	ATXN2 expr inh	MCF10A rereplic	S2 tox
Cc1cc(C(=O)O)ccc1-c1ccc(/C=C2\NC(=O)N(Cc3ccccc3Cl)C2=O)o1	0.0	0.3%	?	-5.4%	2.31µM*	nt
COc1ccc(NC(=O)C2CCCN(S(=O)(=O)c3ccc4c(c3)CCCC(=O)N4)C2)cc1OC (configuration not stated)	nt	-0.9%	nt	-4.1%	nt	i
CC(Nc1cc(C)cc(C)c1)=[N+](C)CCNS(=O)(=O)c1ccc(Cl)cc1	-78.7*	0.4%	-0.7%	-21.7%	0.9%	i
CCN(c1ccccc1)S(=O)(=O)c1ccc(N2CCN(c3ccc(O)cc3)CC2)nc1	?	20.4%	?	?	18.4µM*	?
COc1cccc(CCN2C(=O)CCC3=C2CCC3=O)c1	0.0	1.9%	nt	11.6%	nt	i
O=C(Nc1ccc(Cl)cc1)C1CCCN(c2ncnc3c2nc2n3CCCCC2)C1 (configuration not stated)	-59.4*	-0.4%	4.0%	?	16.4µM*	?
CN(C)CCN(C(=O)CCS(=O)(=O)c1ccccc1)c1nc2c(F)cccc2s1	9.6	-0.4%	-12.6%	-13.0%	2.2%	i
Cc1ccc(OCC(=O)Nc2ccc(N3CCCC3)cc2)cc1C	19.8	1.8%[38.3 µM]	0.1%	-8.3%	0.9%	i
CCCc1cc(-c2[nH]ncc2-c2ccc(C(=O)OCC)o2)c(O)cc1O	-83.9*	-7.3%[38.3 µM]	12.3%	-28.6%	4.0%	?
Cc1ccc(-c2c[n+](CC(=O)Nc3nc(-c4ccc(F)cc4)cs3)c3n2CCC3)cc1	-99.6*	-2.8%	-37.7%	-17.1%	8.6%	?
Nc1ccc(-c2nc3ccc(-c4nc5ccccc5o4)cc3[nH]2)cc1	-2.4	2.2%	4.47µM*	36.4%	3.98µM*	i
CS(=O)(=O)c1ncc(Cl)c(C(=O)Nc2ccc(OC(F)F)cc2)n1	-98.6*	-1.7%	1.84µM*	?	5.17µM*	?
Cc1ccc2c(C(=O)CN3CCSCC3)c(C)[nH]c2c1	-11.1	1.2%	2.3%	1.8%	-1.4%	i
Cc1cc2c(c(=O)o1)C(C(C)C)C(C#N)=C(N)O2 (configuration not stated)	7.1	-1.5%	-21.8%	3.8%	-1.8%	i
Cc1nc2ccccc2c(=O)n1/N=C/c1ccc(O)cc1O	74.7	1.9%	-2.2%	-29.8%	-24.7%	i
CCC(=O)Nc1ccc(-c2ccc(NC(=O)CC)c(OC)c2)cc1OC	-21.3	-0.3%	?	nt	-1.9%	i
CC(C)NC(=S)NC(=O)/C=C/c1ccc(F)cc1	-53.3*	14.5%	-1.2%	15.7%	?	i
COc1ccc(-c2cncc3nccn23)cc1OC	-6.0	0.5%	nt	1.4%	nt	i
COCc1nnc(NC(=O)c2ccc(S(=O)(=O)N3CCCc4ccccc43)cc2)o1	105.3	7.7%	?	-16.8%[11.3 µM]	16.4µM*	i
NC(=S)N=Nc1c(O)n(Cc2ccc(Br)cc2)c2ccccc12	12.7	-0.1%	8.2µM*	?	5.8µM*	?
Cc1cccc(OC(=O)NCCOC(=O)N(O)c2ccc(Cl)cc2)c1	-78.8*	3.7%	?	-7.2%	-2.8%	i
COc1ccccc1NC(=O)c1sc2ncn(Cc3ccccc3Cl)c(=O)c2c1C	nt	-1.6%	nt	nt	nt	nt
COc1ccc(-c2cn3c(n2)sc2cc(C(=O)NCCCN4CCCCCC4)ccc23)cc1	nt	0.5%	nt	nt	nt	nt
CCOc1ccc(NC(=O)CSc2cn(CC(=O)N3CCOCC3)c3ccccc23)cc1	nt	-0.4%	nt	nt	nt	nt
COc1cccc(CN2CCC2(C)C(=O)Nc2ccc(C)c(O)c2)c1F (configuration not stated)	-52.4*	1.2%	nt	-21.1%	nt	?
SMILES	IL-1B inflam inh	PINK1 expr mod	SW480 rereplic	ATXN2 expr inh	MCF10A rereplic	S2 tox
COc1cccc(N2CCN(C(=O)c3cnn(-c4ccccc4Cl)c3C3CCN(C(=O)OC(C)(C)C)CC3)CC2)c1	nt	-1.5%	nt	nt	nt	nt
CC1(C)Cc2c(C#N)c(NCCc3ccccc3)nc(-c3ccco3)c2CO1	?	8.9%	6.51µM*	-12.3%	14.6µM*	i
Cc1ccc(N2CC(NC(=O)c3ccc(S(=O)(=O)N4CCCC4)cc3)CC2=O)cc1C (configuration not stated)	nt	0.3%	nt	nt	nt	nt
O=C(Nc1nccs1)c1ccc(S(=O)(=O)NCC2CCCCC2)cc1	-19.3	13.9%[38.3 µM]	0.1%	-11.2%	?	i
COc1ccc2[nH]c(=O)c(CN(CC3CCCO3)C(=O)Nc3ccccc3OC)cc2c1 (configuration not stated)	-61.7*	4.4%	?	-5.8%	?	i
O=C(N/N=C/C=C/c1ccccc1)c1cc2c(ccc3ccccc32)o1	9.3	8.0%	11.6µM*	?	?	i
Cc1ccc(C(=O)c2cn(CC(=O)Nc3ccc4c(c3)OCCO4)c3nc(C)ccc3c2=O)cc1	nt	11.9%	nt	-24.2%	nt	?
Cc1cc(Sc2nnc(/N=C/N(C)C)s2)c2ccccc2n1	-88.8*	-1.7%	?	nt	9.2µM*	?
CN1CCN(CCNC(=O)c2cnn(-c3ccc(Cl)cc3)c2C2CCN(C(=O)OC(C)(C)C)CC2)CC1	nt	-1.2%	nt	nt	nt	nt
NN(Cc1ccccc1)C(=S)Nc1ccc(Cl)c(Cl)c1	-55.8*	8.7%	3.6%	-3.4%	1.2%	i
CCN1C(=O)c2ccccc2S(=O)(=O)c2ccc(C(=O)NCc3ccccc3Cl)cc21	nt	3.6%	nt	1.4%	nt	i
Cc1ccc(CNc2nnc(C)c3nnn(Cc4ccc(F)cc4)c23)cc1	nt	-0.2%	nt	-0.1%	nt	i
CCOc1ccc(Nc2sc(C(=O)c3ccc4c(c3)OCO4)c(N)c2S(=O)(=O)c2ccc(C)cc2)cc1	nt	-0.5%	nt	-4.6%	nt	i
O=c1[nH]c2cc3c(cc2cc1CN(Cc1ccccc1)Cc1nnnn1Cc1ccco1)OCCO3	-59.2*	-0.5%	?	-11.0%	-7.0%	i
O=C1/C(=C/c2cccc(F)c2)Oc2cc(O)ccc21	-79.2*	?	1.3%	-14.0%	14.6%	nt
Cc1ccc(/C=C/C(O)=C2/C(=O)N(C)C3(C)CC2c2ccccc2O3)cc1 (configuration not stated)	-87.3*	-3.2%	?	?	?	?
O=C(Nc1cc(F)ccc1F)C1CCCN(c2ncnc3c2nc2n3CCCCC2)C1 (configuration not stated)	16.3	-0.2%	-40.0%	nt	12.1%	?
COCCCNC(=O)/C(C#N)=C1\N=C(NC(=O)c2cccs2)c2ccccc21	24.0	10.8%	-3.3%	-21.9%	-0.3%	?
O=C(Nc1cccc(-n2cccn2)c1)C1CCCN(Cc2ccccc2F)C1 (configuration not stated)	-11.3	2.4%	?	-12.0%	-19.2%	i
COc1ccc2c(c1)[C@H]1[C@H](CO2)[C@H](c2ccccc2)[C@]2(C)C(=O)Nc3ccc(Cl)cc3C(=O)N12	-53.7*	4.2%	?	-5.0%	7.3%	i
